In PubChem BioAssay AID778 (Sanford-Burnham Center for Chemical Genomics, 2007):
The campaign covered roughly 96,000 compounds. About 20,000 (21%) were called active. Only a sample is shown. Unmarked numbers belong to inactive results.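 Rule for the calls: active = CYP2C19 inhibition above a set limit at 5 µM in the primary screen (cut at about 50% in these data); inactive = the rest.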

What follows are molecules tested against Cytochrome P450 2C19 (Homo sapiens) (UniProt P33261) (assay: blockers of cytochrome P450 2C19 activity – biochemical, luminescence, ADME assay, primary screen (AID 778;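 note: plate controls were negative control wells for no effect and 2.5 mM tranylcypromine positive control for full effect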)). Details: CYP2C19 Supersomes, luciferin-H EGE luminescence, 30 min; at 5 µM; stronger effect = higher value.
Chain of Cytochrome P450 2C19 (Homo sapiens) (P33261 whole entry, looked up): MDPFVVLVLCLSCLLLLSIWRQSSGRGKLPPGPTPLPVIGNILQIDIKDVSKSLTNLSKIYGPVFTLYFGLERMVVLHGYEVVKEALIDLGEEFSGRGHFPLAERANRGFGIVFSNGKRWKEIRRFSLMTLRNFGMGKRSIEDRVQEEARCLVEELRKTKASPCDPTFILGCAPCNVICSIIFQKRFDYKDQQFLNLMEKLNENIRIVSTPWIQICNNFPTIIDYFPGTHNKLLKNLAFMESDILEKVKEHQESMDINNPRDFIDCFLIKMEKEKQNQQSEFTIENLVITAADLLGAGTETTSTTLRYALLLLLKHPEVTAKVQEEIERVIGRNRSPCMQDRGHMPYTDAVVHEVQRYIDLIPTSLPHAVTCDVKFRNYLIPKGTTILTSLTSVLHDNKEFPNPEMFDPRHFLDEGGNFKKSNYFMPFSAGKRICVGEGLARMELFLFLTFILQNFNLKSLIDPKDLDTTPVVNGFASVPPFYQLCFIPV

| Structure (SMILES) | inhibition |
| --- | --- |
| Cc1nc(SCC(=O)Nc2cc(C)on2)c2c3c(sc2n1)CCCC3 | 7% |
| CSc1nnc(CNC(=O)c2ccccc2)n1-c1ccc(F)cc1 | -4.4% |
| CCn1cc(C(=O)N2CCN(C3CCCCC3)CC2)c2cc(OC)c(OC)cc2c1=O | 13.8% |
| COc1cccc(-n2cc(C(=O)O)c3ccccc3c2=O)c1 | 1.5% |
| CC(C)(C)C(=O)CCN1C(=O)C2(OCCO2)c2ccccc21 | 30% |
| ONC(=Nc1ccccc1)c1ccccc1Cl | 32.8% |
| O=C(NCc1ccco1)C1CCCN(S(=O)(=O)c2cccc3nonc23)C1 (stereo not given) | 18.2% |
| CCOc1c(OC)cc(C2C(C#N)=C(N)Oc3n[nH]c(-c4ccncc4)c32)cc1OC (stereo not given) | -7% |
| CCOc1cccc(-n2nnnc2-c2ccc(OC)cc2)c1 | 100% (active) |
| Cc1cccc(NC(=O)CSc2nnc(CCCCCNC(=O)OC(C)(C)C)o2)c1C | 63.7% (active) |
| O=C(NCc1ccccn1)c1ccc2nc(-c3ccco3)c(-c3ccco3)nc2c1 | 43.6% |
| COc1ccc(N2C(=O)C3CCCN3C2c2cccc(OC)c2)cc1 (stereo not given) | 30.1% |
| CN1OC(COC(=O)c2ccc(Cl)cc2)CC1c1ccccc1 (stereo not given) | 74.5% (active) |
| CC(c1nnc(SCC(=O)Nc2sccc2C#N)n1-c1ccc(Cl)cc1)N(C)C (stereo not given) | 31.1% |
| Cc1csc(NC(=O)NC2(C(F)(F)F)Oc3ccccc3O2)n1 | -13.3% |
| CCC(=O)c1c[nH]c(C(=O)NCC2CCCO2)c1 (stereo not given) | -4.8% |
| COc1ccc(-c2nnco2)cc1OC | 11.8% |
| Cc1cc(C)n(-c2nc(SCC(=O)N3CCCC3)c3c4c(sc3n2)CCCC4)n1 | 49.7% |
| CCCCOCCCNC(=O)c1ccccc1OCC | 48.3% |
| O=C(Nc1ccccc1)c1ccccc1NC(=O)C(F)(F)F | 33.4% |
| COc1ccccc1N1CC(C(=O)Nc2ccc(S(=O)(=O)N3CCOCC3)cc2)CC1=O (stereo not given) | -1.1% |
| O=C(CCCCCn1c(=O)[nH]c2ccccc2c1=O)NCCc1c[nH]c2ccccc12 | 71.7% (active) |
| O=C(Nc1ccncc1)c1c(F)cccc1F | 52.4% (active) |
| CC(C)Cn1c(N)c(C(=O)NCc2cccs2)c2nc3ccccc3nc21 | 19.7% |

| Structure (SMILES) | inhibition |
| --- | --- |
| CCC(=O)Nc1cccc(NC(=O)CSc2nnc(-c3ccc(NS(C)(=O)=O)cc3)n2C)c1 | 23.6% |
| CCN1C(=O)C(CC(=O)Nc2cc(C)ccc2C)SC1=Nc1ccc(S(N)(=O)=O)cc1 (stereo not given) | 17.6% |
| Cn1c2ccccc2n2c(=O)c(=O)n(CC(=O)c3ccc(F)cc3)nc12 | -11.2% |
| Cc1ccc(C(=O)N2CCCCCC2)cc1Br | 26.6% |
| O=C(CCNS(=O)(=O)c1ccccc1C(F)(F)F)NCc1ccc2c(c1)OCO2 | 84.6% (active) |
| CCCCC(=O)N(c1ccc(OC)cc1)C1C=CS(=O)(=O)C1 (stereo not given) | 19.8% |
| O=C(Nc1ccc2c(c1)OCCO2)c1ccc(Cl)c(S(=O)(=O)N2CCCCC2)c1 | 96.4% (active) |
| O=c1[nH]nc(Cc2ccccn2)c2ccccc12 | -0.8% |
| CC1OC2C(OC1C)N(S(C)(=O)=O)CCN2S(C)(=O)=O (stereo not given) | -4.8% |
| CCOc1ccc(-c2nc(C)sc2CC(=O)O)cc1 | 12.3% |
| COC(=O)Cn1nc(-c2ccccc2)c2cc(Cl)ccc21 | 21.2% |
| Cc1cccc(NC(=O)CSC(N)=O)c1C | 17.7% |
| CCC1(CC)NC(=O)N(CC(=O)OCC(=O)Nc2ccc(C(F)(F)F)cc2)C1=O | -6.3% |
| CC12CN3CC(C)(CN(C1)C3c1ccc(Cl)cc1Cl)C2=O (stereo not given) | 20.4% |
| COc1cccc(C(=O)NNC(=O)c2ccccc2Br)c1 | 8.8% |
| CCCc1nc(SCC(=O)Nc2ccccc2OC)c2c(=O)n(C)c(=O)n(C)c2n1 | 41% |
| COc1ccc(CNc2ccc3c(c2)CCC3)cc1OC | 49.8% |
| Cc1cc(C)nc(NC(=O)C(C)N2C(=O)c3ccccc3C2=O)n1 (stereo not given) | -21.4% |
| N#C/C=C1\Sc2ccccc2C(=O)N1CC(=O)N1CCN(S(=O)(=O)c2ccccc2)CC1 | -22.8% |
| CCOC(=O)C1=C(C)NC(C)=C(C(=O)OCC)C1c1ccccn1 | 50.3% (active) |
| COc1cccc(C(=O)Nc2ccc(N3CCCC3)cc2)c1 | 48.4% |
| CCOC(=O)N1CCN(C(=O)c2n[nH]c(=O)c3ccccc23)CC1 | -2.6% |
| CCCCc1nc(NCCN)c(C#N)c2c1CSC(C)(C)C2 | 25.3% |
| O=C(c1ccc2c(c1)OCO2)N1CCN(C(=O)c2ccco2)CC1 | 17% |

| Structure (SMILES) | inhibition |
| --- | --- |
| COc1cc(OC)c(C(=O)NC2CC(C)(C)NC(C)(C)C2)cc1OC | -7.8% |
| CCOC(=O)N1CCC(Nc2c(NCCCN3CCN(CC)CC3)c(=O)c2=O)CC1 | 4% |
| O=C(Nc1ccncc1)c1cc2ccccc2o1 | 99.6% (active) |
| O=C1c2ccccc2C(=O)N1c1ccccc1S(=O)C(F)(F)F (stereo not given) | 6.6% |
| Cc1cc(C(=O)O)c(S(C)(=O)=O)s1 | -6.4% |
| Cc1cc(C(=O)CC#N)c(C)n1CC(F)(F)F | 17% |
| COC(=O)c1ccc(OC(=O)c2nn(C)cc2Cl)c(OC)c1 | 67.9% (active) |
| O=C(Nn1cc(C(=O)N2CCN(c3ccccc3F)CC2)c2ccccc2c1=O)c1cnccn1 | 9.8% |
| CCc1cc2c(=O)c(-c3ccon3)c(N)oc2cc1OC | 1.3% |
| CC(C)(C)c1ccc(OC2=CS(=O)(=O)c3ccccc32)cc1 | 65.2% (active) |
| O=C1CCC(=O)N1CCOP1(=O)COc2ccccc2OC1 | -14.7% |
| Nc1cc(=O)nc(SCc2ccccc2)n1Cc1ccco1 | 32.6% |
| CCOc1ccc(NC(=O)CSc2nc3c(c(=O)n2-c2ccccc2OC)SCC3)cc1 | 37.5% |
| CCC(C)(C)n1nnnc1C(c1cccs1)N1CCN(c2nc3ccccc3s2)CC1 (stereo not given) | 49.9% |
| CCOc1ccccc1NC(=O)CCN1CCN(S(=O)(=O)c2ccc(OC)cc2)CC1 | 68.5% (active) |
| CCCc1cc(=O)[nH]c(SCC(=O)OCc2ccccc2)n1 | 55% (active) |
| O=C(Nc1cccnc1)c1ccc2c(c1)OCO2 | 35.6% |
| CC(C(=O)N1CCOCC1)N1c2cccc3cccc(c23)S1(=O)=O (stereo not given) | 80.5% (active) |
| O=C(CS(=O)(=O)c1cn(Cc2ccc(Cl)cc2)c2ccccc12)N1CCOCC1 | 35.4% |
| CCC(=O)Nc1cccc(NC(=O)c2cccnc2)c1 | 6.1% |
| CCOc1ccccc1Nc1nnc(SCc2ccc(C(=O)OC)o2)s1 | 43% |
| CCOC(=O)c1nnn(-c2nonc2-n2cccc2)c1CN1CCC(C(=O)OCC)CC1 | 98% (active) |
